Assay results: ChEMBL document CHEMBL4513146, “CO-ADD screening of Karazin Kharkiv National University (Ukraine) compounds”
Potency and affinity values are given separately.

How the values were obtained:
Staphylococcus aureus = settings: Concentration 32 ug.mL-1;; ASSAY_TEST Inhibition of Bacterial Growth; detection method Absorption (OD600); MEDIA CAMHB; plate type 384well; NBS; CORNING #3640; time 18 hr
Escherichia coli = settings: Concentration 32 ug.mL-1;; ASSAY_TEST Inhibition of Bacterial Growth; detection method Absorption (OD600); MEDIA CAMHB; plate type 384well; NBS; CORNING #3640; time 18 hr

COc1ccc(NC(=O)Cn2nc3c4cc(-c5cc(C)ccc5C)nn4ccn3c2=O)c(OC)c1
Inhibition (Staphylococcus aureus): 3.39%
Inhibition (Escherichia coli): 3.2%

COC(=O)c1sccc1NC(=O)Cn1nc2c(Oc3ccccc3)nc3ccccc3n2c1=O
Inhibition (Staphylococcus aureus): 9.09%
Inhibition (Escherichia coli): 0.17%

O=C(Cn1nc2ccc(Sc3cccc(F)c3)nn2c1=O)Nc1cccc(Cl)c1
Inhibition (Staphylococcus aureus): -0.09%
Inhibition (Escherichia coli): -4.86%

CC(C)c1ccc(N(Cc2ccc(Cl)cc2)S(=O)(=O)c2cccn3cnnc23)cc1
Inhibition (Staphylococcus aureus): 8.06%
Inhibition (Escherichia coli): 3.76%

C=Cc1ccc(CN(c2cccc(F)c2)S(=O)(=O)c2ccc3nnc(C)n3c2)cc1
Inhibition (Staphylococcus aureus): 2.75%
Inhibition (Escherichia coli): -8.1%

Cc1ccc(NC(=O)Cn2nc3ccc(SC(C)C)nn3c2=O)c(C)c1
Inhibition (Staphylococcus aureus): -3.52%
Inhibition (Escherichia coli): 4.56%

CC(C)(C)NC(=O)Cn1nc2n(Cc3ccco3)c(=O)c3sccc3n2c1=O
Inhibition (Staphylococcus aureus): -2.47%
Inhibition (Escherichia coli): -8.7%

O=C(Cn1nc2ccc(-c3ccc(Cl)cc3)nn2c1=O)N1CCN(c2ccccc2F)CC1
Inhibition (Staphylococcus aureus): 9.33%
Inhibition (Escherichia coli): -0.1%

CC(=O)c1ccc(NC(=O)Cn2nc3ccc(-c4ccc(C)cc4)nn3c2=O)cc1
Inhibition (Staphylococcus aureus): 10.69%
Inhibition (Escherichia coli): -3.43%

O=C(CCc1nnc2c3cc(-c4ccc(F)cc4)nn3ccn12)NCc1ccccc1Cl
Inhibition (Staphylococcus aureus): -0.61%
Inhibition (Escherichia coli): -10.24%

CCc1ccc(N(Cc2ccccc2F)S(=O)(=O)c2cccn3c(CC)nnc23)cc1
Inhibition (Staphylococcus aureus): -9.17%
Inhibition (Escherichia coli): 1.03%

Cc1ccc(C)c(S(=O)(=O)Nc2ccc3nncn3n2)c1
Inhibition (Staphylococcus aureus): 15.24%
Inhibition (Escherichia coli): 1.21%

CC(C)CCNC(=O)CSc1nnc2c3cc(-c4ccccc4)nn3ccn12
Inhibition (Staphylococcus aureus): 4.29%
Inhibition (Escherichia coli): 0.66%

CCCc1nnc2c(=O)n(CC(=O)Nc3ccc(Br)cc3F)c3ccccc3n12
Inhibition (Staphylococcus aureus): -16.77%
Inhibition (Escherichia coli): -13.67%

Cc1ccc(-c2cc3c4nn(CC(=O)Nc5ccc(C)c(Cl)c5)c(=O)n4ccn3n2)cc1C
Inhibition (Staphylococcus aureus): -5.06%
Inhibition (Escherichia coli): -1.24%

N#Cc1cccc(NC(=O)CSc2nnc3c4cc(-c5ccc(F)cc5)nn4ccn23)c1
Inhibition (Staphylococcus aureus): 11.69%
Inhibition (Escherichia coli): -2.69%

COc1ccc(NC(=O)Cn2nc3c(SC4CCCCC4)nccn3c2=O)cc1OC
Inhibition (Staphylococcus aureus): 4.77%
Inhibition (Escherichia coli): -3.78%

CCc1ccc(NC(=O)Cn2nc3ccc(SC4CCCCC4)nn3c2=O)cc1
Inhibition (Staphylococcus aureus): 16.16%
Inhibition (Escherichia coli): 2.08%

COC(=O)c1cccc(NC(=O)Cn2nc3c(N4CCC(C)CC4)nccn3c2=O)c1
Inhibition (Staphylococcus aureus): -12.03%
Inhibition (Escherichia coli): -9.95%

Cc1ccc(Cn2nc3c(=O)n(-c4cccc(F)c4)ccn3c2=O)cc1
Inhibition (Staphylococcus aureus): 6.58%
Inhibition (Escherichia coli): -11.98%

CCOc1ccc(-c2nc(CSc3nc4ccccc4n4c(C(C)C)nnc34)c(C)o2)cc1
Inhibition (Staphylococcus aureus): -10.96%
Inhibition (Escherichia coli): -11.72%

Cc1ccc(NC(=O)Cn2nc3ccc(SC4CCCCC4)nn3c2=O)c(Cl)c1
Inhibition (Staphylococcus aureus): -1.24%
Inhibition (Escherichia coli): -5.46%

Cc1ccc(-c2ccc3nn(Cc4cccc(Cl)c4)c(=O)n3n2)cc1C
Inhibition (Staphylococcus aureus): 8.16%
Inhibition (Escherichia coli): -3.9%

Cc1cc(Nc2ccc(F)cc2)nc2nn(Cc3cccc(C#N)c3)c(=O)n12
Inhibition (Staphylococcus aureus): -3.76%
Inhibition (Escherichia coli): -11.43%

CCc1nnc2c(SCC(=O)Nc3ccc4c(c3)OCCO4)nc3ccccc3n12
Inhibition (Staphylococcus aureus): -7.96%
Inhibition (Escherichia coli): 3.84%

O=C(Cn1nc2c(Sc3ccccc3)nccn2c1=O)Nc1cc(F)ccc1F
Inhibition (Staphylococcus aureus): 0.01%
Inhibition (Escherichia coli): -13.52%

Cc1ccc(-c2ccc3nnc(CCC(=O)NCc4cccc(Br)c4)n3n2)cc1
Inhibition (Staphylococcus aureus): 12.72%
Inhibition (Escherichia coli): -0.13%
